We go through 9 compounds from PubChem BioAssay (NCI).

This is part of a sample that, as a whole, favours compounds with a hit. Of some 83,000 tested, about 20% had one in any assay.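 Testing used 96-well plates and a 48-hour single-concentration exposure. Example: -40 means 40% of the starting cells died.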 Values without a mark were called inactive. Active and inactive are the calls of the source. How the source made its calls: active means growth percent below 10; inactive means the rest.

Among the test systems are NCI-H23 lung; NCI-H226 lung; NCI-H322M lung; HOP-62 NSCLC; NCI-H460 lung; NCI-H522 lung; A549/ATCC NSCLC; 786-0 renal; COLO 205 colon; DU-145 prostate; K-562 leukemia; MALME-3M melanoma; MDA-MB-231 breast; SF-268 CNS; SF-295 CNS; SF-539 CNS; UACC-257 melanoma; M14 melanoma; HCT-15 colon; RXF 393 renal.
Test in all cases: NCI-60 one-dose screen, 48 h (100 = growth as untreated, 0 = no growth, -100 = all killed)
Holding throughout (conditions): 10 µM

Consider `CCC1(C(C)C)NC(=O)NC1=O` (centres undefined), for which the growth is 99.1% in the assay with NCI-H23 lung; 96.4% in the assay on NCI-H226 lung; 110% in the assay on NCI-H322M lung; 96% with HOP-62 NSCLC; 110% in the assay with NCI-H460 lung; 101% with NCI-H522 lung. Further, the growth in the assay with A549/ATCC NSCLC is 96.1%; in the assay with 786-0 renal, 97.7%; in the assay on COLO 205 colon, 115%; in the assay on DU-145 prostate, 104%; in the assay with K-562 leukemia it was 88.3%; in the assay on MALME-3M melanoma it was 104%. Further, the growth in the assay with MDA-MB-231 breast is 100%; in the assay with SF-268 CNS, 102%; in the assay on SF-295 CNS it was 97.6%; with SF-539 CNS it was 101%; in the assay on UACC-257 melanoma, 92.4%; with M14 melanoma, 107%. Also, in the assay with HCT-15 colon, the growth is 105%.
In the case of `Cc1cccc(Cl)c1NC(=O)c1ccc2nc(NC(=O)NC3CCN(C)CC3)sc2c1`, the growth in the assay with NCI-H23 lung was 82.3%; with NCI-H226 lung, 121%; with NCI-H322M lung, 95.5%; in the assay with HOP-62 NSCLC it was 63.1%; in the assay on NCI-H460 lung it was 114%; in the assay with NCI-H522 lung, 83.5%. Also, the growth in the assay on A549/ATCC NSCLC was 91.5%; in the assay on 786-0 renal it was 91.2%; in the assay with COLO 205 colon it was 37.4%; in the assay on DU-145 prostate, 103%; in the assay with K-562 leukemia, 7.86% (active); with MALME-3M melanoma it was 60.8%. In addition, the growth was 96.7% with MDA-MB-231 breast; 86% with SF-268 CNS; 83.5% in the assay on SF-295 CNS; 44.3% in the assay with SF-539 CNS; 84.7% with UACC-257 melanoma; 101% with HCT-15 colon.
On to `CCCN(CCC)CCC(O)c1cc2c(c3ccccc13)CCCC2` (centres undefined), for which the growth with NCI-H23 lung was 79.8%; with NCI-H226 lung it was 81.1%; in the assay with NCI-H322M lung, 99.1%; in the assay on HOP-62 NSCLC, 79.4%; with NCI-H460 lung, 98.9%; in the assay on NCI-H522 lung, 74.2%. For the same compound, the growth is 92.3% with A549/ATCC NSCLC; 84.3% in the assay on 786-0 renal; 77% with COLO 205 colon; 106% in the assay on DU-145 prostate; 82.5% in the assay with K-562 leukemia; 95% in the assay on MALME-3M melanoma. The growth in the assay with MDA-MB-231 breast is 79.1%; in the assay on SF-268 CNS, 83.3%; with SF-295 CNS, 85.4%; with SF-539 CNS, 85.4%; in the assay with UACC-257 melanoma, 95.8%; in the assay with M14 melanoma it was 91.9%. Also, in the assay on HCT-15 colon, the growth was 81.4%.
With `COc1ccc2nc3cc(Cl)ccc3c(NCCNCC(C)O)c2c1` (centres undefined), the growth in the assay with NCI-H23 lung is 42.8%; in the assay on NCI-H226 lung, 67.9%; with NCI-H322M lung, 25.8%; in the assay with HOP-62 NSCLC it was 19%; with NCI-H460 lung, 0.055% (active); with NCI-H522 lung, -56.5% (active). In addition, the growth in the assay with A549/ATCC NSCLC is -3.68% (active); in the assay with 786-0 renal it was 35.5%; in the assay on COLO 205 colon it was 8.35% (active); in the assay on DU-145 prostate, 28.8%; in the assay with K-562 leukemia, 2.47% (active); in the assay on MALME-3M melanoma, 44.4%. Further, the growth with MDA-MB-231 breast was 34.3%; with SF-268 CNS, 36%; in the assay with SF-295 CNS, 35.1%; in the assay on SF-539 CNS it was 26.2%; in the assay on UACC-257 melanoma, 30.2%; in the assay with M14 melanoma, 43.3%. In the assay on HCT-15 colon, the growth was 19.4%.
Consider `CCN(CC)CCCC(C)Nc1nc(-c2ccc(OC)cc2)nc2cc(Cl)ccc12` (centres undefined), for which the growth with NCI-H23 lung was 73.2%; in the assay with NCI-H226 lung, 91.7%; in the assay on NCI-H322M lung it was 65.4%; in the assay on HOP-62 NSCLC, 70.5%; with NCI-H460 lung it was 72.5%; in the assay with NCI-H522 lung, 35.6%. In addition, the growth was 69.6% in the assay with A549/ATCC NSCLC; 65.5% in the assay on 786-0 renal; 41.6% in the assay on COLO 205 colon; 77.9% in the assay on DU-145 prostate; 44.3% in the assay with K-562 leukemia; 79.2% in the assay on MALME-3M melanoma. For the same compound, the growth was 28.9% in the assay on MDA-MB-231 breast; 60.1% in the assay on SF-268 CNS; 89.7% in the assay with SF-295 CNS; 62% in the assay with SF-539 CNS; 46% in the assay on UACC-257 melanoma; -29% (active) with M14 melanoma. The growth with HCT-15 colon was 49.9%.
With `c1ccc(C(NC2CC3CCC2C3)c2ccccc2)cc1` (centres undefined), the growth with NCI-H23 lung was 105%; with NCI-H226 lung it was 85.8%; in the assay on NCI-H322M lung, 101%; in the assay on HOP-62 NSCLC, 97.2%; in the assay with NCI-H460 lung, 105%; with NCI-H522 lung, 85.5%. For the same compound, the growth is 95.7% in the assay with A549/ATCC NSCLC; 97% with 786-0 renal; 103% in the assay on COLO 205 colon; 108% with DU-145 prostate; 92.8% in the assay with K-562 leukemia; 96.1% in the assay with MDA-MB-231 breast. Also, the growth with RXF 393 renal was 102%; in the assay on SF-268 CNS, 105%; in the assay on SF-295 CNS it was 94.7%; with SF-539 CNS, 111%; in the assay on UACC-257 melanoma it was 102%; in the assay on M14 melanoma, 93.1%. Moreover, the growth in the assay with HCT-15 colon is 97.6%.
In the case of `Cc1occc1-c1nnc(SCC(=O)c2ccc(NC(=O)CC(C)C)cc2)o1`, the growth in the assay on NCI-H23 lung was 110%; with NCI-H226 lung, 109%; with NCI-H322M lung it was 106%; in the assay with HOP-62 NSCLC, 99.6%; in the assay with NCI-H460 lung, 108%; with NCI-H522 lung, 81.9%. Also, the growth was 87.7% in the assay on A549/ATCC NSCLC; 96.3% in the assay with 786-0 renal; 110% in the assay with COLO 205 colon; 109% in the assay on DU-145 prostate; 86.1% in the assay on K-562 leukemia; 89.8% with MALME-3M melanoma. The growth was 105% with MDA-MB-231 breast; 132% in the assay with SF-268 CNS; 104% with SF-295 CNS; 101% with SF-539 CNS; 112% with M14 melanoma; 121% with HCT-15 colon.
Regarding `CC(=O)c1cc(Cl)ccc1O`, the growth in the assay on NCI-H23 lung is 106%; in the assay with NCI-H226 lung, 98.1%; in the assay with NCI-H322M lung it was 101%; in the assay with HOP-62 NSCLC, 107%; in the assay on NCI-H460 lung, 101%; with NCI-H522 lung it was 118%. For the same compound, the growth in the assay on A549/ATCC NSCLC is 101%; in the assay on 786-0 renal, 104%; in the assay with COLO 205 colon it was 112%; with DU-145 prostate, 105%; in the assay on K-562 leukemia, 103%; in the assay on MDA-MB-231 breast, 100%. The growth in the assay on RXF 393 renal was 106%; in the assay with SF-268 CNS, 104%; in the assay on SF-295 CNS, 94.1%; with SF-539 CNS it was 89.1%; in the assay with UACC-257 melanoma, 110%; in the assay on M14 melanoma, 106%. Further, the growth in the assay on HCT-15 colon is 98.9%.
`CCN1CCC(CCOC)(CN2c3ccccc3Sc3ccc(Cl)cc32)C1` (centres undefined): the growth is 63.5% in the assay with NCI-H23 lung; 73.9% in the assay on NCI-H226 lung; 65.7% in the assay with NCI-H322M lung; 58.3% in the assay with HOP-62 NSCLC; 24.1% in the assay on NCI-H460 lung; 65.1% in the assay with NCI-H522 lung. Also, the growth is 61.1% with A549/ATCC NSCLC; 48.7% in the assay with 786-0 renal; 40% with COLO 205 colon; 69.5% in the assay on DU-145 prostate; -15.2% (active) in the assay with K-562 leukemia; 35% in the assay on MDA-MB-231 breast. Also, the growth is 37.3% in the assay on RXF 393 renal; 63.3% in the assay with SF-268 CNS; 72.4% in the assay on SF-295 CNS; 78% in the assay on SF-539 CNS; 24.6% in the assay on UACC-257 melanoma; -65.9% (active) with M14 melanoma. Moreover, the growth in the assay on HCT-15 colon is 49.1%.
